Laboratory results published in PubChem BioAssay (NCI).
About 83,000 compounds went through this panel and 20% of them were active in at least one assay; those are over-represented in the sample as a whole.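 How to read the values: 0–100, growth inhibition (40 = 60% inhibited); 0, no net growth; -100 to 0, cell death (-40 = 40% of starting cells died; -100 = all dead).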 The source made the active and inactive calls. Rule for the calls: active = growth percent below 10; inactive = the rest.

System: OVCAR-3 ovarian
Assay: NCI-60 one-dose screen, 48 h (100 = growth as untreated, 0 = no growth, -100 = all killed)
Conditions: 10 µM unless noted

Row | SMILES | growth
1 | COc1ccc(-c2cn(-c3cccc(C(=O)/C=C/c4ccc(O)c(OC)c4)c3)c(=O)[nH]2)cc1 | -1.7% (active)
2 | Cc1ccccc1N1C(c2ccccc2)=NNC12C=CC(=O)c1c(O)cccc12 (centres undefined) | 60.5% (inactive)
3 | COc1cc(Nc2ccnc3ccc(Br)cc23)cc(OC)c1OC | 29.8% (inactive)
4 | CN1CCN(Cc2ccc(NC(=O)c3cncc(C#Cc4ccc(N)nc4)c3)cc2C(F)(F)F)CC1 | 27.2% (inactive)
5 | COc1ccc(Sc2[nH]c(C=O)c3ccccc23)cc1 | 65.7% (inactive)
6 | COCCOCCOCc1n(Cc2ccc3ccccc3n2)c2ccccc2[n+]1Cc1ccc2ccccc2c1 | 1.01% (active)
7 | COc1ccc(C2C3CCc4ccccc4C3=NN2C(=O)c2cc(OC)c(OC)c(OC)c2)cc1O (centres undefined) | 109% (inactive)
8 | O=c1[nH]cnc2nc[nH]c12 | 174% (inactive)
9 | CC(=O)O[C@H]1[C@H](CC#CC#CC[C@@H]2C[C@]3(C)[C@H]4CC=C5[C@H]6[C@@H](C)[C@H](C)CC[C@]6(C(=O)NCCN(CCN)CCN)CC[C@@]5(C)[C@]4(C)CC[C@H]3C(C)(C)[C@H]2OC(C)=O)C[C@]2(C)[C@H]3CC=C4[C@H]5[C@@H](C)[C@H](C)CC[C@]5(C(=O)NCCN(CCN)CCN)CC[C@@]4(C)[C@]3(C)CC[C@H]2C1(C)C | 89% (inactive)
10 | Fc1ccc2nc(-c3ccc(-c4noc(-c5ccc(Cl)cc5)n4)cc3)[nH]c2c1 | 105% (inactive)
11 | CCNS(=O)(=O)c1ccc(C)cc1 | 111% (inactive)
12 | OC(c1cc(-c2ccc(C(F)(F)F)cc2)nc(-c2ccc(C(F)(F)F)cc2)c1)C1CCCCN1 (centres undefined) | -90.4% (active)
13 | CC1(C)C(N(O)C(=O)Nc2ccc(Cl)cc2)N(c2ccc(Cl)cc2)C(=O)N1CC(=O)N/N=C/C=C/c1ccc([N+](=O)[O-])o1 (centres undefined) | -26.8% (active)
14 | Cc1cc(N=Nc2ccc(-c3ccc(N=Nc4ccc(O)c(C(=O)O)c4)cc3)cc2)c(N)c(N=Nc2ccc(C(=O)O)cc2)c1N | 93.1% (inactive)
15 | NC(N)=N/N=C\c1cccc(OCc2ccccc2)c1 | 79.1% (inactive)
16 | CNC(=O)c1ccccc1Sc1ccc2c(/C=C/c3ccccn3)n[nH]c2c1 | 52.7% (inactive)
17 | CC(=O)c1c(C)nc(-c2cc(C)cc(Cl)c2)nc1-c1cccc(Oc2ccccc2)c1 | 38.6% (inactive)

Row | SMILES | growth
18 | CCN(CC)Cc1cc(Nc2nc(NC3CCC(N(C)C)CC3)c3ccccc3n2)ccc1OC (centres undefined) | 92.4% (inactive)
19 | Cc1nc2c(-c3cnc(N)nc3)nc(N3CCOCC3)nc2n1C(C)C | 10% (inactive)
20 | C[C@@H]1C[C@H](N)C[C@H](c2ccncc2NC(=O)c2ccc(F)c(-c3c(F)cccc3F)n2)C1 | 74.5% (inactive)
21 | Nc1nonc1-c1nc2ccccc2n1Cc1ccc(F)cc1 | 48.5% (inactive)
22 | C=CC[C@]1(O)CC[C@H]2[C@@H]3CCc4cc(O)ccc4[C@H]3CC[C@@]21C | 102% (inactive)
23 | [Ag].[Ag].[NH-]S(=O)(=O)c1ccc(N=Nc2cc(N=Nc3ccc(S([NH-])(=O)=O)cc3)c3c(NC(=O)C(Cl)Cl)cccc3c2OC(=O)C(Cl)Cl)cc1.[c-]1nccs1.[c-]1nccs1 | 72.7% (inactive)
24 | CCCCCCCCCCCCCCC(C(=O)OCC)C(=O)OCC | 110% (inactive)
25 | CN(C)c1ccc(C(c2ccccc2)c2ccc(N(C)C)cc2)cc1 | 94.9% (inactive)
26 | Cc1n(Cc2ccc3ccccc3n2)cc[n+]1Cc1ccc2ccccc2c1 | 6.35% (active)
27 | FC(F)(F)c1ccc(/C=N/Nc2nnc3n2N=C(c2ccc(Cl)cc2)CS3)cc1 | 46.7% (inactive)
28 | CS(=O)(=O)Nc1cc(-c2cc3ncc(C#N)c(Nc4ccc(Oc5ccccc5)c(Cl)c4)c3s2)cnc1Cl | 50.7% (inactive)
29 | Cc1cc(C)c2c(n1)sc1c(Nc3ccc(O)cc3)ncnc12 | 55.3% (inactive)
30 | c1ccc(C2=Nc3ccccc3SC2)cc1 | 99.4% (inactive)
31 | COc1cc2c(cc1OCCCOc1cc3c(cc1OC)C(=O)N1CCC[C@H]1C=N3)C=CC(C)(C)O2 | 109% (inactive)
32 | O=[N+]([O-])c1cccc(N=C(Nc2cccc([N+](=O)[O-])c2)c2ccccc2)c1 | 88.2% (inactive)
33 | C=CCn1c(C)nc2cc(Nc3nc(N4CCOCC4)nc4nc[nH]c34)ccc21 | 97.7% (inactive)
34 | C=C1NC(=O)C(C(C)CC)NC(=O)C2CSCC(NC(=O)CCC(=O)O)C(=O)NC(Cc3ccccc3)C(=O)NC(C)C(=O)NC(CC(C)CC)C(=O)NC(C(=O)NC(Cc3ccccc3)C(=O)N3CCCC3C(=O)N2)C(C)OC(=O)C(CO)NC(=O)C(C(O)COC)N(C)C(=O)C(C(C)C)NC(=O)C(CC(C)CC)NC1=O (centres undefined) | 12.4% [6 µM] (inactive)
